Experimental findings from PubChem BioAssay (EPA / NIEHS) are described below.

Active and inactive are the calls of the source. How the source made its calls: active means hit-call score of the fitted dose curve at least 0.9, where 1 is the maximum; inactive means score below 0.9.

The first test in a line: ATG_FoxO_CIS: Attagene CIS-FACTORIAL HepG2 Assay for human Forkhead box O (FoxO) (AID 2282943). The conditions noted are these: HepG2 Attagene cis-reporter, FoxO element, mRNA; actives raise or lower the signal. The method, boiled down: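 Human hepatoma HepG2 cells carry transiently introduced reporter transcription units controlled by cis promoter elements. Chemical treatment lasted 24 h, and mRNA signal was compared with DMSO.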
Turning to `CC(Cl)COP(=O)(OCC(C)Cl)OCC(C)Cl` (stereo not given), the result was inactive. Regarding `CCCCCCC=O`, the compound was classed as inactive. On to `CCCCCCOc1ccc(N)cc1`, for which the compound was classed as inactive.

For the compound `C=CC(C)(CCC=C(C)C)OC(=O)C=Cc1ccccc1` (stereo not given), the result was inactive. As to `CCCCCCCCCCCCCC(=O)OC(C)C`, the compound was classed as inactive. For the compound `CCCCCC(=O)OCC`, the compound was classed as inactive. `CCCCCCCOC(=O)c1ccc(O)cc1`: the compound was called inactive. Turning to `Cc1ccccc1CCO`, the outcome was inactive.

`CCC(C)N` (stereo not given): the compound was called inactive. For `COC(OC)(C(=O)c1ccccc1)c1ccccc1`, the compound was classed as inactive. Regarding `[Cl][Eu]([Cl])[Cl]`, the call was inactive. Regarding `Nc1ncnc2nc[nH]c12`, the compound was classed as inactive. On to `COc1ccc(C(=O)/C(Br)=C\C(=O)O)cc1`, for which the call was inactive. As to `CCN1CN(CC)CN(CC)C1`, the compound was called inactive. Turning to `CCOC(=O)c1ccc(C)cc1`, the compound was called inactive. For the compound `Cc1ccc(S(=O)(=O)N=C=O)cc1`, the outcome was inactive. With `C=C(C)C1CC=C(C)CC1` (stereo not given), the compound was classed as inactive. Consider `COc1cc(C)ccc1O`, for which the result was inactive. In the case of `C=CC(=O)OCCCCCCOC(=O)C=C`, the compound was classed as inactive. For the compound `c1ccc2sc(SSN3CCOCC3)nc2c1`, the AC50 was 158 µM (active). Take `CCCCOCCOCCOC(C)=O`: the compound was called inactive. Still for that read-out and setting: the same measure for `CC(C)CC(=O)OCc1ccccc1`: “inactive”. The same measure, in the same setting: the same measure for `CC(=O)OC/C=C(/C)CCC=C(C)C`: “inactive”; for `CCCCCC1=CCCC1=O`: “inactive”. `CCC(C)(O)CCCC(C)C` (stereo not given): the result was inactive. With `CC(C)(CO)COC(=O)C(C)(C)CO`, the call was inactive. Turning to `Cc1c[nH]c(=O)[nH]c1=O`, the compound was called inactive. On the same count and under the same terms, next, `CC(=O)CCC1=C(C)CCCC1(C)C`: “inactive”. Consider `CCCCCCCCCCCC(C)=O`, for which the AC50 is 171 µM (active). On to `O=C1CCCCCCCCCCC1`, for which the outcome was inactive.

With `Nc1nc(N)nc(-c2ccccc2)n1`, the outcome was inactive. The same measure, in the same setting: next, `CCOC(=O)C1=NOC(c2ccccc2)(c2ccccc2)C1`: “inactive”.

As to `Cc1c(O)cccc1O`, the compound was classed as inactive.

A further test can be described thus: ATG_GATA_CIS: Attagene CIS-FACTORIAL HepG2 Assay for human GATA Binding Protein (AID 2282944). The note with it: HepG2 GATA cis-element reporter, Attagene multiplex mRNA; actives raise or lower the signal. The method, boiled down: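 HepG2 cells transiently transfected with multiplexed cis-element reporter units measure endogenous GATA activity; after 24 h compound exposure, reporter mRNA quantified by RT-PCR and capillary electrophoresis. Changes fitted in both directions vs DMSO.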
`CC(Cl)COP(=O)(OCC(C)Cl)OCC(C)Cl` (stereo not given): the compound was classed as inactive. For the compound `CCCCCCC=O`, the compound was called inactive. As to `CCCCCCOc1ccc(N)cc1`, the compound was classed as inactive.

For `C=CC(C)(CCC=C(C)C)OC(=O)C=Cc1ccccc1` (stereo not given), the outcome was inactive.

As to `CCCCCCCCCCCCCC(=O)OC(C)C`, the outcome was inactive.

With `CCCCCC(=O)OCC`, the compound was called inactive. With `CCCCCCCOC(=O)c1ccc(O)cc1`, the call was inactive.

Regarding `Cc1ccccc1CCO`, the outcome was inactive. In the case of `CCC(C)N` (stereo not given), the result was inactive. As to `COC(OC)(C(=O)c1ccccc1)c1ccccc1`, the compound was classed as inactive.

In the case of `[Cl][Eu]([Cl])[Cl]`, the compound was called inactive.

Consider `Nc1ncnc2nc[nH]c12`, for which the compound was classed as inactive. On the same count and under the same terms, next, `COc1ccc(C(=O)/C(Br)=C\C(=O)O)cc1`: “inactive”; `CCN1CN(CC)CN(CC)C1`: “inactive”. Regarding `CCOC(=O)c1ccc(C)cc1`, the compound was called inactive. On to `Cc1ccc(S(=O)(=O)N=C=O)cc1`, for which the compound was classed as inactive. On the same count and under the same terms, the same measure for `C=C(C)C1CC=C(C)CC1` (stereo not given): “inactive”. For `Cc1ccc2c(c1)CCCN2`, the result was inactive. Still for that read-out and setting: next, `COc1cc(C)ccc1O`: “inactive”.

As for `C=CC(=O)OCCCCCCOC(=O)C=C`, the compound was called inactive. Regarding `c1ccc2sc(SSN3CCOCC3)nc2c1`, the compound was classed as inactive. Take `CCCCOCCOCCOC(C)=O`: the compound was classed as inactive. `CC(=O)OCCc1ccccc1`: the outcome was inactive.

Turning to `CC(C)CC(=O)OCc1ccccc1`, the compound was called inactive.

`CC(=O)OC/C=C(/C)CCC=C(C)C`: the compound was classed as inactive. On to `CCCCCC1=CCCC1=O`, for which the outcome was inactive.

For the compound `CCC(C)(O)CCCC(C)C` (stereo not given), the result was inactive. Regarding `COc1ccc(C(=O)c2ccccc2)c(O)c1`, the compound was classed as inactive. With `CC(C)(CO)COC(=O)C(C)(C)CO`, the compound was called inactive. In the case of `Cc1c[nH]c(=O)[nH]c1=O`, the compound was classed as inactive. As to `CCOB(OCC)OCC`, the compound was called inactive. With `CC(=O)CCC1=C(C)CCCC1(C)C`, the call was inactive.

Consider `CCCCCCCCCCCC(C)=O`, for which the compound was called inactive. On the same count and under the same terms, next, `O=C1CCCCCCCCCCC1`: “inactive”. For `Nc1nc(N)nc(-c2ccccc2)n1`, the result was inactive. Same read-out and setting: next, `CCOC(=O)C1=NOC(c2ccccc2)(c2ccccc2)C1`: “inactive”; `Cc1c(O)cccc1O`: “inactive”.

The term AC50 denotes the concentration giving half of the maximal activity seen.
